The record followed here is PubChem BioAssay AID1063 (University of Pittsburgh Molecular Library Screening Center, 2008).

SMILES strings stand for the structures. Screen size: about 200,000 compounds; about 18,000 (9%) were called active. Rule as the data show it: active = inhibition above about 50%; inactive = the rest. The sample as a whole holds a higher share of actives than the screen did.

This assay in a line: Leishmania major promastigote growth inhibition, primary screen (AID 1063).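 Also: promastigotes grown with compound for 44 hours at 28 °C.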 The following applies: Leishmania major promastigotes, resazurin fluorescence viability; at 10 µM; stronger effect = higher value.
On to `CCCCCOC(=O)NCCOC(=O)Nc1ccc(C(=O)OCC)cc1`, for which the inhibition was 59.2% (active).
The same measure for `Nc1nc(-c2sc3nc4c(cc3c2N)CCCC4)nc(N2CCOCC2)n1`: 47% (inactive); for `Cc1noc(COc2ccccc2OCC(O)CNC(C)(C)C)n1` (stereo unspecified): 5.97% (inactive).
With `O=c1[nH]n2c(-c3ccccc3)nc(O)c2c2ccccc12` the figure was -6.91% (inactive); with `CSc1ncnc2sc(C)c(C)c12`, -8.93% (inactive).
The same measure for `COc1ccc(C2CC(c3cccs3)Nc3nnnn32)cc1` (stereo unspecified): -4.3% (inactive); for `Cc1ccc(S(=O)(=O)N2CCOCC2)cc1NC(=O)CSc1nnc(N)s1`: -4.64% (inactive).
Take `COC(=O)c1ccc(NC(=O)CSc2nnc(CNc3ccc(OC)cc3)n2C)cc1`: the inhibition is 9.68% (inactive).
With `CCOc1ccc(NC(=O)CC2C(=O)N(c3ccccc3)C(=O)N2CCOC)cc1` (stereo unspecified) the figure was -1.57% (inactive); with `Cc1cc(C)n(-c2nc(C(F)(F)F)nc3ccccc23)n1`, 24.4% (inactive); with `O=C(Nc1ccccc1Cl)/C(Cl)=C(\Cl)S(=O)c1ccccc1` (stereo unspecified), 101% (active).
The same measure for `COc1cc2[nH]c(=O)n(Cc3ccc(C(=O)NC4CCN(Cc5ccccc5)CC4)cc3)c(=O)c2cc1OC`: -5.05% (inactive).
As to `CN(C)/C=C(/C(=O)c1ccccc1)S(=O)(=O)c1ccc(Cl)cc1`, the inhibition is -6.81% (inactive).
The same measure for `Clc1ccc(-c2ncc3ccccn23)c(Cl)c1`: 4.32% (inactive).
The same measure for `Cc1ccnc(NS(=O)(=O)c2ccc(NC(=O)c3ccc(S(=O)(=O)N(C)C)cc3)cc2)n1`: -6.03% (inactive); for `COc1ccc(N(Cc2cc3cc(OC)ccc3[nH]c2=O)S(C)(=O)=O)cc1`: 2.96% (inactive).
Take `C/C(=N\NC(=O)c1cccnc1)c1ccc(-n2ccnc2)cc1`: the inhibition is -1.06% (inactive).
The same measure for `OC(CNCC1CCCO1)Cn1c2ccc(Br)cc2c2cc(Br)ccc21` (stereo unspecified): 101% (active).
For `CCSc1nc2c(c(=O)[nH]1)C(c1cccnc1)C(C(=O)OC(C)C)=C(C)N2` (stereo unspecified), the inhibition was 56% (active).
The same measure for `CCC(=O)Oc1cccc(C(=O)Nc2ccc(-c3nnc(-c4ccco4)o3)cc2)c1`: 98.9% (active); for `O=C1c2cccc3c([N+](=O)[O-])ccc(c23)C(=O)N1CC1CCCO1` (stereo unspecified): 101% (active).
With `COc1cccc(C(=O)Nc2ccc(N3CCCC3)cc2)c1` the figure was 9.5% (inactive); with `O=C(O)c1ccc(N/N=C/c2ccc3ncccc3c2)cc1`, -9.46% (inactive).
As for `CC(C)CNC(=O)COC(=O)/C=C/c1ccccc1[N+](=O)[O-]`, the inhibition is 4.47% (inactive).
`COc1cc(C(=O)N2CCN(C/C=C/c3ccccc3)CC2)cc(OC)c1C`: the inhibition is 54.7% (active).
The same measure for `CCN(C(=O)Cc1nc(N)n[nH]1)C1(C(=O)Nc2ccccc2)CCCCC1`: -8.2% (inactive); for `COc1ncnc2sc3c(c12)CCCC3`: -1.31% (inactive); for `C/C=C/c1ccc(OCC(O)CN2CCCCCCC2)c(OC)c1` (stereo unspecified): -0.01% (inactive).
The same measure for `Cc1ccc(C(=O)N2CCN(C3CCCCC3)CC2)s1`: -10.8% (inactive); for `CC(=O)Nc1ccc(S(=O)(=O)N2CCN(C3CCCCCCC3)CC2)cc1`: -3.65% (inactive); for `COc1ccc(CN2CCCC(CNC(=O)c3ccc(F)cc3)C2)cc1OC` (stereo unspecified): 14.8% (inactive).
The same measure for `O=C(Nc1cccc(C(F)(F)F)c1)c1cnccn1`: 7.19% (inactive).
Turning to `Cn1cc([N+](=O)[O-])c(C(=O)Nc2cnn(Cc3ccc(F)cc3)c2)n1`, the inhibition is 98.6% (active).
As to `COc1ccc(CNC(=O)CN(Cc2ccc(Cl)cc2)S(C)(=O)=O)cc1`, the inhibition is 57.5% (active).
With `CCc1ccccc1NC(=O)Cc1cn(C)c2ccccc12` the figure was 1.32% (inactive); with `CC(NC(=O)Nc1ccccc1)C(c1cccs1)N1CCN(c2ccccc2)CC1` (stereo unspecified), -1.95% (inactive).
With `COc1cc(/C=N\NC(=O)c2nonc2N)c(OC)cc1Br` the figure was -4.69% (inactive); with `O=[N+]([O-])c1cccc(-c2nnc3c4ccccc4c4ccccc4n23)c1`, 22% (inactive); with `CN(C)S(=O)(=O)c1cccc(NC(=S)NCc2ccc3c(c2)OCO3)c1`, -0.11% (inactive).
On to `CCCCCC(=O)Nc1ccc2oc(-c3ccncc3)nc2c1`, for which the inhibition is 96.4% (active).
Turning to `COc1cc(NC(=O)CN(C)S(=O)(=O)c2ccc3nc(C)sc3c2)cc(OC)c1`, the inhibition is 13% (inactive).
The same measure for `CCn1cc(CNC(=O)c2cc([N+](=O)[O-])c(C)c([N+](=O)[O-])c2)cn1`: 18.8% (inactive).
For the compound `Cc1ccc(NC(=O)c2ccn(C(=O)Nc3ccccc3)n2)c(C)c1`, the inhibition is -1.05% (inactive).
With `CCC(=O)c1ccc(OCC(O)CN2C(=O)NC(C)(C)C2=O)cc1` (stereo unspecified) the figure was -2.21% (inactive).
With `C/C=N/NC(=O)CCCC(=O)N/N=C/C` the figure was 13.8% (inactive); with `COc1cccc(OC)c1C(=O)Nc1ccc(N2CCCCC2)cc1`, -1.53% (inactive); with `CSc1ccccc1NC(=O)Cc1ccc(Br)cc1`, 53.5% (active).
Consider `Cc1ccc(C)c(-n2cc(CN3CCN(C(=O)c4ncn[nH]4)CC3)c(-c3ccccc3)n2)c1`, for which the inhibition was -2.57% (inactive).
The same measure for `COc1ccc(COC(=O)c2n[nH]c3ccccc23)cc1F`: 97.5% (active); for `CCn1c(CSc2nc(C)cc(C)n2)nnc1SCC(N)=O`: -0.87% (inactive); for `COCC(=O)N=Nc1c(O)[nH]c2ccccc12`: -1.1% (inactive).
The same measure for `Cc1ccc(C(=O)N2CC(=O)Nc3ccccc32)o1`: -0.84% (inactive).
For `Cc1ccccc1-n1c(SCC(=O)NCc2cccs2)nnc1-c1ccncc1`, the inhibition is 53% (active).
As for `Cc1ccc(Cc2nc(-c3cccc(C)c3)no2)cc1`, the inhibition was -3.66% (inactive).
With `O=C(Nc1ccccc1C(=O)N1CCCCCC1)c1ccccc1Cl` the figure was 4.51% (inactive).
With `CCOc1cc(NS(=O)(=O)c2ccc(OC)cc2)c(OCC)cc1NC(C)=O` the figure was -2.08% (inactive); with `O=C1CSC(c2ccccc2)N1c1nc(-c2ccc(Cl)cc2Cl)cs1` (stereo unspecified), -6.37% (inactive); with `O=C(/C=C/Sc1ncn[nH]1)c1ccc(Cl)cc1`, 100% (active).
With `O=C(CNCc1ccc(Cl)cc1)Nc1cccc(C(=O)O)c1` the figure was 1.28% (inactive); with `Cc1ccc(S(=O)(=O)CCC(=O)OCc2ccccc2)cc1`, -3.07% (inactive).
Turning to `O=C(Nc1ccc2c(c1)OCCO2)c1ccc(Cl)c(S(=O)(=O)N2CCCCC2)c1`, the inhibition was -0.95% (inactive).
For `CCOc1cccc(/C=N/NC(=S)NCCN2CCOCC2)c1O`, the inhibition was 4.68% (inactive).
With `COc1ccc(N2C(=O)CC(Sc3n[nH]c(-c4ccc(C)cc4)n3)C2=O)cc1` (stereo unspecified) the figure was -3.19% (inactive).
With `Cc1nnc(SCC(=O)N2c3ccccc3C(C)(c3ccc(Cl)cc3)CC2(C)C)s1` (stereo unspecified) the figure was 56.6% (active); with `Cc1ccc(C2CC(c3cccc(NS(C)(=O)=O)c3)=NN2S(C)(=O)=O)cc1` (stereo unspecified), 10.8% (inactive).
With `CC(=O)c1cnc(-c2ccccc2)s1` the figure was -5.94% (inactive); with `NS(=O)(=O)c1ccc(NC(=S)NNC(=O)c2cccs2)cc1`, -4.08% (inactive); with `Cc1ccc(NC(=S)NC(=O)c2ccc(-c3ccccc3)cc2)c(C)c1`, -4.31% (inactive).
Consider `O=C(Cn1ncc(N2CCCC2)c(Br)c1=O)c1ccc(Cl)cc1`, for which the inhibition is 1.31% (inactive).
With `COc1cccc2cc(S(=O)(=O)c3ccc(C)cc3)/c(=N/NS(=O)(=O)c3ccc(C)cc3)oc12` the figure was -0.64% (inactive); with `S=C(Nc1ccc(Br)cc1Cl)N1CCC2(CC1)OCCO2`, -4.82% (inactive); with `Cc1cc(NS(=O)(=O)c2ccc(NC(=S)NC(=O)c3ccc(F)cc3Cl)cc2)no1`, 48.3% (inactive).
In the case of `CC1CC(C)CN(CC(=O)N2c3ccccc3CCc3ccccc32)C1` (stereo unspecified), the inhibition is 18.5% (inactive).
The same measure for `Cc1cccc(-n2cnc(C(=O)NNC(=S)Nc3ccccc3)c2)n1`: 87% (active).
With `CCC(C(=O)Nc1ccc2c(c1)OCCO2)c1ccccc1` (stereo unspecified) the figure was 4.21% (inactive).
`CC(NC(=S)Nc1ccc(OC(F)F)cc1)c1ccc(F)cc1` (stereo unspecified): the inhibition is 36.8% (inactive).
The same measure for `COc1ccccc1N(C)S(=O)(=O)c1ccc(Cl)c(C(=O)N2CCC(C(N)=O)CC2)c1`: -3.28% (inactive); for `CCC(Oc1ccccc1)C(=O)NCc1cccnc1` (stereo unspecified): 3.42% (inactive); for `CCOC(=O)c1sc(-c2cccc([N+](=O)[O-])c2)cc1N`: 4.06% (inactive).
The same measure for `COc1ccccc1OCC(=O)OCn1c(SC)nnc(C)c1=O`: 58% (active).
With `Cc1cc(Cl)ccc1OCCCC(=O)NCc1ccccn1` the figure was 5.49% (inactive); with `CC(=O)Nc1cccc(-c2nc3ccccc3s2)c1C`, 17.8% (inactive).
Turning to `Cc1cc(C)n(CC(O)CN(c2ccccc2)S(=O)(=O)c2ccc3ccccc3c2)n1` (stereo unspecified), the inhibition was 61.1% (active).
With `CCOC(=O)c1oc2c(CN3CCN(C)CC3)c(O)ccc2c(=O)c1-c1ccc(Br)cc1` the figure was 23.6% (inactive).
With `COc1ccc(NC(=O)Nc2ccc3nsnc3c2)cc1` the figure was 5.81% (inactive); with `COc1ccc(NC(=O)c2sc(N)nc2-c2ccccc2)cc1`, 2.6% (inactive).
With `O=C(c1ccc(F)cc1)N1CCC(n2nnc3ccccc32)CC1` the figure was 1.08% (inactive); with `COc1ccc(/C=C/C(=O)c2ccc(NS(=O)(=O)c3ccc(C)cc3)cc2)cc1O`, 99.6% (active).
On to `O=C(NNC(=O)c1ccccc1[N+](=O)[O-])Nc1ccccc1C(F)(F)F`, for which the inhibition is 0.59% (inactive).
For `COc1ccc(N2C(=O)C(Cc3ccccc3)NC2=S)cc1` (stereo unspecified), the inhibition was -0.72% (inactive).
The same measure for `CCN(CC)c1ccc(C2C3CCCCC3(O)CCN2CC(=O)Nc2ccccc2)cc1` (stereo unspecified): 78.2% (active); for `O=c1oc(-c2ccco2)nc2sc3c(c12)CCCCC3`: -6.27% (inactive).
On to `CCc1ccccc1NC(=O)CSc1nnc(-c2ccncc2)o1`, for which the inhibition was -6.71% (inactive).
The same measure for `CC1=NNC(=O)C1CCC(=O)N/N=C\c1ccc(Cl)c(Cl)c1` (stereo unspecified): -3.71% (inactive); for `CC(=O)Nc1ccc(S(=O)(=O)N2CCSCC2)cc1`: 0.03% (inactive); for `COc1ccc(/C=N/NC(=O)C(C)N(c2ccc(OC)cc2)S(C)(=O)=O)cc1` (stereo unspecified): 4.55% (inactive).
For `CCCNCc1cc(OCC)c(OCC(=O)Nc2ccccc2)cc1Br`, the inhibition was 33.5% (inactive).
With `CC(C)C(=O)Nc1cccc(NC(=S)NC(=O)C(c2ccccc2)c2ccccc2)c1` the figure was 100% (active); with `COC(=O)C1=C(C)N(C(C)c2ccccc2)C(=O)/C1=C\c1ccco1` (stereo unspecified), 12.7% (inactive).
In the case of `COc1cccc(CC2(CO)CCN(Cc3cnc(-c4cccc(C)c4)nc3)CC2)c1`, the inhibition was 4.89% (inactive).
The same measure for `CCC(C)NC(=O)c1nn(C)c(=O)c2ccccc12` (stereo unspecified): 0.91% (inactive).
